Among the data in PubChem BioAssay AID463212 (Sanford-Burnham Center for Chemical Genomics, 2010) are inhibition values, retold here.

The inhibition is the change of the read-out against control, counted positive when it falls.

The structures appear in SMILES notation. Screen size: about 330,000 compounds; about 4,400 (1.3%) were called active. The sample as a whole holds a higher share of actives than the screen did. A number with no mark means an inactive call.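 Rule for the calls: active = growth inhibition of the mutant yeast at or above 50%; inactive = the rest.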

A short description of this assay: growth inhibitors of tim23-1 mutant yeast, primary screen, luminescence, uHTS (AID 463212).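 Note: temperature-sensitive mutant grown at 25 °C; plate controls were DMSO-treated mutant yeast for no effect and medium wells lacking yeast for full effect.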 The settings on record: S. cerevisiae tim23-1 growth, BacTiter-Glo luminescence, 24 h; at 20 µM; active compounds read high.
For `CCOC(=O)c1c(N)nn(C(=O)c2ccccc2)c1-c1ccccc1`, the inhibition is 27%.

As to `Cc1cccc(NC(=S)Nc2ccc(Cl)c(Cl)c2)c1`, the inhibition was 60.8% (active).

On to `Cc1cccc(NC(=O)c2ccc3ccccc3n2)n1`, for which the inhibition was 26.7%.

Turning to `COc1ccc(CNC(=O)c2cc(=O)c3c(C)cc(C)cc3o2)cc1`, the inhibition was 28.5%.

Take `Cc1[nH][nH]c(=O)c1C(c1ccc(-c2ccc(Cl)cc2)o1)c1c(C)[nH][nH]c1=O`: the inhibition was 84.6% (active).

As to `O=C(/C=C/c1ccc(Cl)c([N+](=O)[O-])c1)c1cccnc1`, the inhibition was 80.7% (active).

Take `O=C(NCc1ccccc1)c1onc(CSc2nc3ccccc3[nH]2)c1C(=O)NCc1ccccc1`: the inhibition is 6.16%.

Regarding `CCCc1[nH]nc2c1C(c1ccc(OC)c(Cn3nc(C)c(Br)c3C)c1)C(C#N)=C(N)O2` (stereo not drawn), the inhibition was 0.046%.

Regarding `O=C1NC(Nc2nc3ccccc3s2)(C(F)(F)F)C(=O)N1C1CCCCC1` (stereo not drawn), the inhibition was 58.9% (active).

For `CC(=O)Nc1ccc(NC(=O)COC(=O)C2CCC(C(C)(C)C)CC2)cc1` (stereo not drawn), the inhibition is 32.6%.

Regarding `COC(=O)c1cc(OCC(=O)NC2CCCc3ccccc32)cc(C(=O)OC)c1` (stereo not drawn), the inhibition was 16.8%.

As for `COc1cccc(CNC(C)C(=O)Nc2ccc(S(=O)(=O)N3CCCC3)cc2)c1` (stereo not drawn), the inhibition was 19.6%.

Regarding `Cc1ccccc1OCC(=O)Nc1ccc(N2CCN(C(=O)C(C)C)CC2)c(Cl)c1`, the inhibition was 52.8% (active).

For `CCc1cccc(C)c1N1C(=O)CN(Cc2ccccc2)C1=S`, the inhibition was 46.7%.

In the case of `Cc1nc2cc(S(=O)(=O)C(F)(F)F)ccc2s1`, the inhibition is -1.26%.

As to `Cc1cccc(CC(=O)N2CCN=C2SCc2ccc([N+](=O)[O-])cc2)c1`, the inhibition is -3.28%.

`O=C(CCc1ccccc1)NNC(=O)COc1ccc(Cl)cc1`: the inhibition was 7.58%.

For the compound `CC(C)CNC(=O)COC(=O)c1ccccc1OCC(=O)Nc1ccc(Br)cc1`, the inhibition is -11.3%.

Regarding `Oc1ccc(/C=N/Nc2ccc(C(F)(F)F)cn2)cc1O`, the inhibition is 16.3%.

As to `COc1ccc(NC(=O)/C(Cl)=C(/Cl)S(=O)Cc2ccc(C)cc2)cn1` (stereo not drawn), the inhibition is 67% (active).

In the case of `CCSC1=C(C#N)C(=O)n2c1cc1c2CCCC1`, the inhibition is 58% (active).

In the case of `CCOc1ccc(C(C)C)cc1S(=O)(=O)n1nc(C)cc1C`, the inhibition was 36.9%.

Regarding `O=S(=O)(c1ccccc1)c1nc(Cc2ccccc2)oc1N1CCOCC1`, the inhibition was 7.56%.

For the compound `Cc1ccc(C(=O)O/N=C(\N)c2ccccn2)cc1Cl`, the inhibition was 6.93%.

In the case of `CN(C(=O)COC(=O)CNC(=O)C12CC3CC(CC(C3)C1)C2)c1ccccc1`, the inhibition is 3.66%.

Take `CC(=O)Oc1ccc(C(C)=O)c2c1OCCO2`: the inhibition was 5.79%.

With `CCCn1c(N)c(C(=O)CSc2nnc3n2CCCCC3)c(=O)[nH]c1=O`, the inhibition was 7.27%.

For the compound `CC(=O)Nc1ccc(N2C(=O)CC(Sc3nccc(C)n3)C2=O)cc1` (stereo not drawn), the inhibition was 10.2%.

Regarding `COc1ccc2nc(NC(=O)[C@@H]3CCCN3C(=O)c3cccs3)sc2c1`, the inhibition is 25.9%.

As to `COc1ccc(C(=O)Nc2ccccc2C(=O)N/N=C/c2ccccc2OC)cc1`, the inhibition is 78.3% (active).

As for `O=C(CSc1ncn[nH]1)NCc1ccc2c(c1)OCO2`, the inhibition is -3.54%.

On to `Cc1cccc(NC(=S)Nc2ccc3cn[nH]c3c2)c1`, for which the inhibition was -3.63%.

For the compound `O=[N+]([O-])c1ccc(C=Nc2ccc(Cl)cc2Cl)s1`, the inhibition was 60.2% (active).

In the case of `CCn1cc(C(=O)NC2CCCCCC2)c(=O)c2cc(S(=O)(=O)N3CCCCC3)ccc21`, the inhibition was 12.1%.

In the case of `Cc1ccccc1OCC(=O)Nc1ccc2c(c1)ncn2C`, the inhibition was 20%.

As to `N#C[C@]1(S(=O)(=O)c2ccccc2)C[C@@H]2ON=C(c3cccc(Br)c3)[C@@H]2C1`, the inhibition was 24.4%.

As for `CCCCC1(C(=O)OCC)NC(c2ccc(O)cc2)C2C(=O)N(c3ccccc3)C(=O)C21` (stereo not drawn), the inhibition is 1.2%.

Turning to `Nc1nc(SCC(=O)Nc2ccc(Cl)cc2C(F)(F)F)n[nH]1`, the inhibition is 3.1%.

Turning to `COCCNC(=O)COc1ccc(N(C)S(=O)(=O)c2ccc3ccccc3c2)cc1`, the inhibition is 19.5%.

With `Cc1ccc(S(=O)(=O)N2CC(O)C[C@H]2C(=O)OCC(=O)Nc2ccc(N3CCOCC3)cc2)cc1C` (stereo partly drawn), the inhibition is 4.11%.

`CC(=O)Nc1ccc(Oc2ccc3c(c2)C(=O)NC3=O)cc1`: the inhibition is -0.541%.

`CCOc1cc(NC(=O)Nc2ccccc2)c(OCC)cc1NC(=O)CC`: the inhibition was 7.41%.

`O=C(c1ccc(S(=O)(=O)NCc2ccco2)cc1)N1CCN(c2ccccc2)CC1`: the inhibition is 19.3%.

Take `O=c1c2ccccc2nc2n1C(CSCc1cccc(C(F)(F)F)c1)CS2` (stereo not drawn): the inhibition was 14.7%.

On to `CC(OC(=O)c1ccc2ccccc2n1)C(=O)c1ccccc1` (stereo not drawn), for which the inhibition is 10.7%.

For the compound `Cc1ccc(C(=O)Oc2ccc(C(=S)N3CCOCC3)cc2)cc1`, the inhibition is -1.92%.

On to `CCN(C(=O)COC(=O)C1CCN(S(=O)(=O)c2ccc(C)c(C)c2)CC1)C1CCS(=O)(=O)C1` (stereo not drawn), for which the inhibition is 0.758%.

Consider `Cc1ccc(NC(=O)c2nc[nH]c2C(=O)N2CCCCC2)c(C(=O)c2ccccc2)c1`, for which the inhibition was 6.29%.

In the case of `COc1ccc(CCNC(=O)CCCCCNC(=O)N2CCn3c2nc2ccccc23)cc1OC`, the inhibition is 15%.

In the case of `COc1ccc(-c2nc3cc(C)ccn3c2NC2CCCCC2)cc1SC1CCCCC1`, the inhibition was 52.3% (active).

On to `Oc1ccc2ccccc2c1C=Nc1ccccc1`, for which the inhibition is 53.2% (active).

Take `O=C(Nc1ccccc1)c1nnsc1S(=O)(=O)c1ccc(Cl)cc1`: the inhibition is 59.8% (active).

Take `COc1ccc(S(=O)(=O)N2CCOCC2)cc1NC(=O)Cc1c(F)cccc1Cl`: the inhibition is 5.42%.

As to `CCOc1ccc(N/C(N)=N/c2nc(C)c(C)c(=O)[nH]2)cc1`, the inhibition is 12.2%.

As for `O=C(N/N=C\c1ccc(-c2ccc(Cl)c(Cl)c2)o1)C(=O)N1CCCC1`, the inhibition was -5.25%.

Take `Nn1c(SCC(=O)NC2CCCc3ccccc32)nnc1C1CC1` (stereo not drawn): the inhibition was 2.69%.

Regarding `Cn1c(=O)c(C(=O)Nc2ncccn2)c(O)c2ccccc21`, the inhibition was 60% (active).

On to `CN1C(=O)/C(=N/OC(=O)c2ccccc2Br)c2ccccc21`, for which the inhibition is 56.2% (active).

Turning to `O=S(=O)(Nc1ccc(O)c2ccccc12)c1ccc(OC(F)(F)F)cc1`, the inhibition is 28.5%.

Consider `CC(=O)Nc1cccc(C(=O)OCC(=O)c2ccc3c(c2)OCO3)c1`, for which the inhibition was 2.44%.

Consider `CCOC(=O)C1CCN(C(=O)c2cccc(S(=O)(=O)N(CC)c3ccccc3)c2)CC1`, for which the inhibition is 14.3%.

Take `Cc1ccc(S(=O)(=O)N[C@@H](Cc2ccccc2)C(=O)N2CCC(C(=O)N[C@H](C(=O)O)C(C)O)CC2)cc1` (stereo partly drawn): the inhibition was 0.987%.

`Cc1nnc(NC(=O)CSc2nc(C3CCCCC3)nc3ccccc23)s1`: the inhibition is -0.646%.

Turning to `O=C1C(=O)N(CC2COc3ccccc3O2)c2ccccc21` (stereo not drawn), the inhibition is 72.4% (active).

For `Cc1ccc(S(=O)(=O)c2c[nH]c3ccc(C)cc3c2=O)cc1`, the inhibition is -5.69%.

Take `O=C(Nc1ccc2oc(-c3ccccc3F)nc2c1)c1ccco1`: the inhibition was 57.8% (active).

Take `CC(=O)N1CCOc2ccc(S(=O)(=O)N3CCN(c4cccc(C(F)(F)F)c4)CC3)cc21`: the inhibition was 36.1%.

As to `O=C(CNC(=O)c1ccc(-c2ccccc2)cc1)OCc1ccc(Cl)cc1`, the inhibition was -7.6%.

For the compound `O=C(N/N=C/c1cccnc1)c1ccc(NC(=O)c2ccc(F)cc2)cc1`, the inhibition is 4.04%.

For `CCCCCCc1cc2cc(-c3nnc(-c4ccccc4)o3)c(=O)oc2cc1O`, the inhibition was 7.67%.

With `CCOC(=O)c1c(NC(C)=O)sc2c(O)c(Br)ccc12`, the inhibition is 20.3%.

Regarding `Cc1ccc2nc(Nc3ccccc3)cc(C)c2c1`, the inhibition is 57.6% (active).

For `O=C(COC(=O)/C=C/c1cn(-c2ccccc2)nc1-c1cccnc1)Nc1ccc(Cl)cc1Cl`, the inhibition was 20.1%.

As for `O=S(=O)(c1cccc2nonc12)N1CCN(c2cccc(Cl)c2)CC1`, the inhibition was 22.8%.

Regarding `Cn1nnc2cc(C(=O)NCCC3=CCCCC3)ccc21`, the inhibition is -1.3%.

Turning to `CCOC(=O)CSc1nnc(CNC(=O)Cc2ccccc2)n1-c1ccccc1OC`, the inhibition was 7.97%.

Consider `O=C(NCc1ccc2c(c1)OCO2)c1c(O)nc2sccn2c1=O`, for which the inhibition was 68.2% (active).

On to `Cc1cccc(CS(=O)(=O)c2ncc(Cl)c(C(=O)Nc3ccc(F)cc3)n2)c1`, for which the inhibition is 39.1%.

On to `O=C1CSC(=S)N1c1ccc(Cl)c(Cl)c1`, for which the inhibition was 53.7% (active).

For `CC(C)c1cc(C(=O)N/N=C/C(Br)=C/c2ccccc2)n[nH]1`, the inhibition is 34.3%.

Turning to `Cc1ccc(-c2csc(NCCc3nc4cc(Cl)c(Cl)cc4n3CCOCCO)n2)cc1`, the inhibition was 25.4%.

Consider `COc1ccc(Oc2cn[nH]c2-c2ccc(OC)cc2O)cc1`, for which the inhibition is 66.3% (active).

`CC(C)(C)OC(=O)NCCCC1=CC2=CC(=O)C(C)(OC(=O)c3ccco3)C(=O)C2=CO1` (stereo not drawn): the inhibition is 13.3%.

Take `O=C(NCCCN1CCOCC1)c1cc(-c2cccc(O)c2)on1`: the inhibition was -0.573%.

With `COc1cccc(-c2sc3ccc(OC)cc3c2-c2ccc(OCCN3CCCCC3)cc2)c1`, the inhibition is 58.8% (active).

`Fc1ccc2cnc(-c3ccccc3)cc2c1`: the inhibition is 31.1%.

Consider `COc1cc(/C=N/NC(=O)CNC(=O)c2ccncc2)ccc1OC(C)=O`, for which the inhibition is -0.262%.

As to `O=C(Nc1nnc(C2CC2)s1)C1=NN(C2CCS(=O)(=O)C2)C(=O)CC1` (stereo not drawn), the inhibition was 9.54%.

Regarding `O=C(NCCSc1ncc(-c2ccccc2)[nH]1)c1ccco1`, the inhibition was -8.72%.

Regarding `CC[C@]12c3[nH]c4ccc(OC)cc4c3CCN1C(=O)C(CC(=O)NCCN1CCOCC1)C[C@@H]2C(=O)N1CCN(C(=O)C2CC2)CC1` (stereo partly drawn), the inhibition was 26.2%.

With `COc1ccc(CCNC(=O)C2CCCN(Cc3nc(-c4cccc(Cl)c4)oc3C)C2)cc1OC` (stereo not drawn), the inhibition is 7.77%.

With `COc1ccc(NC(=O)/C(C#N)=C\c2cc(OC)c(OCc3ccc(C(=O)O)cc3)cc2Br)cc1`, the inhibition was 20.5%.

Take `CC(=O)O[C@H]1CC[C@@]2(C)[C@@H](CC[C@@H]3[C@@H]2CC[C@]2(C)[C@@H](C(C)(C)O)C[C@@H]32)C1`: the inhibition was 28.2%.

Consider `Cc1ccc(C(=O)OC2=CC(=O)CC(C)(C)C2)cc1`, for which the inhibition was 52.8% (active).

As to `O=C(c1cnn2ccccc12)N1CCc2ccccc21`, the inhibition was 5.86%.

For `Cc1ccc(C(=O)Nc2ccc(NC(=O)c3cccs3)cc2)c(C)c1`, the inhibition is 11.9%.

In the case of `CC(C)(COC(=O)Nc1ccccc1)COC(=O)Nc1ccccc1`, the inhibition is 29.8%.

With `Oc1ccccc1CNc1ncc(Br)cc1Br`, the inhibition was 45.5%.
